Reference: PubChem BioAssay (EPA / NIEHS)
The source made the active and inactive calls. The calls were made as follows: active = hit-call score of the fitted dose curve at least 0.9, where 1 is the maximum; inactive = score below 0.9.

Assay: ATG_M_32_CIS: Attagene CIS-FACTORIAL HepG2 Assay for M32 Transcription Factor (Internal Marker) (AID 2282949);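 also: background control marker of the multiplexed CIS panel rather than a real target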
Settings: HepG2 Attagene cis-factorial M32 reporter, mRNA; actives raise or lower the signal
Experimental: ATG_CIS is a cell-based, multiplexed-readout assay that uses HepG2, a human liver cell line, with measurements taken at 24 hours after chemical dosing in a 24-well plate.ATG_M_32_CIS is one of 52 assay component(s) measured or calculated from the ATG_CIS assay. It is designed to make measurements of mRNA induction, a form of inducible reporter, as detected with fluorescence intensity signals by Reverse transcription polymerase chain reaction (RT-PCR) and Capillary electrophoresis technology.Data from the assay component ATG_M_32_CIS was analyzed into 1 assay endpoint. This assay endpoint, ATG_M_32_CIS, was analyzed with bidirectional fitting relative to DMSO as the negative control and baseline of activity. Using a type of inducible reporter, measures of mRNA for gain or loss-of-signal activity can be used to understand the background control at the transcription factor-level as they relate to the gene . Furthermore, this assay endpoint can be referred to as a secondary readout, because this assay has produced multiple assay endpoints where this one serves a background control function. To generalize the intended target to other relatable targets, this assay endpoint is annotated to the background measurement intended target family, where the subfamily is internal marker.
Human liver HepG2 cells are transiently transfected with multiple reporter transcription units (MRTUs) in 6-well plates using FuGene 6 reagent (Roche; 3 ml FuGene/1 mg DNA). The MRTU constructs are regulated by a cis-regulating element (promoter). […] A major difference between the CIS and TRANS system is that in CIS activities of endogenous TFs are measured, whereas the TRANS assay evaluates changes in activities of exogenous, chimeric NR-Gal4 proteins. […] At the end of 24 hour incubation, total RNA was isolated using TriZol reagent (Invitrogen). The isolated RNA is then reverse-transcribed using oligo(dT) primer and Mo-MLV reverse transcriptase (Invitrogen) with DNAse I (Ambion) treatment for 30 min. The one-tenth of the produced cDNA was amplified by PCR using Taq DNA polymerase (Invitrogen) and two reporter sequence-specific primers. The PCR products were fluorescently labeled by primer extension with 6-arboxyfluorescein (6-FAM) 5'-labeled reporter sequence-specific primer (2 min at 95 C, 20 s at 68 C and 10 min at 72 C) and these products were digested with 5U of HpaI (New England Biolabs) for 2h at 37 C. The fragments were purified using Qiaquick PCR columns (Qiagen), analyzed on an ABI 3130xL genetic analyzer (Applied Biosystems) with peak positions identified by using a set of X-rhodamine (ROX)-labeled MapMarker1000 molecular weight standards (BioVentures). The raw capillary electrophoresis data was processed using Attagraph software (Attagene).

Compound | outcome
CSc1nnc(C(C)(C)C)c(=O)[nH]1 | inactive
NC(=O)NC1NC(=O)NC1=O (stereo not given) | inactive
CC(CC(C)(C)C)CC(C)(C)CC(C)(C)C (stereo not given) | inactive
C=CCOc1nc(OCC=C)nc(OCC=C)n1 | inactive
CC1(CO)CN(c2ccccc2)NC1=O (stereo not given) | inactive
CCCCCCCCCCCCOCCO | inactive
Sc1nc(S)nc(S)n1 | inactive
CCC(=O)OCc1ccccc1 | inactive
COc1cc(C(C)(C)C)c(O)c(C(C)(C)C)c1 | inactive
CNC[C@H](O)c1cccc(O)c1 | inactive
CCCCCCCCCCCCCC(=O)O | inactive
C=O | inactive
Cc1ccccc1C=O | inactive
C=C(C)C1CCC(C)CC1O (stereo not given) | inactive
NCCNCCN | inactive
C=C(C)C(=O)O | inactive
CCO[Si](CCCS)(OCC)OCC | inactive
CCCCOCCOCCOCCOCCO | inactive
CC[C@]12CCCN3CCc4c(n(c5ccccc45)[C@@](O)(C(=O)OC)C1)[C@@H]32 | inactive
COC(C)CCO (stereo not given) | inactive

Compound | outcome
c1ccc(CCCc2ccccn2)cc1 | inactive
CC(C)=CCCC(C)=CCCC(C)=CCO | inactive
CCCCC/C=C/C=C/C=O | inactive
O=C1NC(=O)c2ccccc21 | inactive
c1cc(C(c2ccc(OCC3CO3)cc2)c2ccc(OCC3CO3)cc2)ccc1OCC1CO1 (stereo not given) | inactive
OCCCCCO | inactive
O=C1C(c2[nH]c3ccc(S(=O)(=O)O)cc3c2O)=Nc2ccc(S(=O)(=O)O)cc21 | inactive
OCCN1CCNCC1 | inactive
Cc1cccc(C)c1[N+](=O)[O-] | inactive
Cc1cccc(C)c1C | inactive
O=C(O)CN(CCN(CC(=O)O)CC(=O)O)CCN(CC(=O)O)CC(=O)O | inactive
N#Cc1nc(Cl)c(Cl)c(Cl)c1Cl | inactive
c1ccc2c(c1)c1cccc3ccc4cccc2c4c31 | inactive
CCC(O)CO (stereo not given) | inactive
O=C(Cl)c1cccc(C(=O)Cl)c1 | inactive
CN1Cc2c(N)cccc2C(c2ccccc2)C1 (stereo not given) | inactive
Cc1cccc(Nc2ccccc2C(=O)O)c1C | inactive
CC(C)(CO)[N+](=O)[O-] | inactive
OCCOc1cccc(OCCO)c1 | inactive
OC[C@H]1O[C@H](O[C@]2(CCl)O[C@H](CCl)[C@@H](O)[C@@H]2O)[C@H](O)[C@@H](O)[C@H]1Cl | inactive
